Measured values published in PubChem BioAssay AID504441 (Broad Institute, 2011).
In all, about 310,000 compounds went through this assay and about 1,300 (0.42%) were called active. Rule as the data show it: active = inhibition above about 50%; inactive = the rest. This excerpt belongs to a sample that is enriched for actives.

Target: Dual specificity tyrosine-phosphorylation-regulated kinase 1A (Rattus norvegicus) (UniProt Q63470)
Assay: rat Dyrk1A kinase inhibitors, primary screen, biochemical, single point, plate reader (AID 504441);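 also: plate controls were vehicle with enzyme for no effect and no enzyme for full effect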
Conditions: ADP-Glo luminescence, NFATc1 peptide, at 12.5 µM, active compounds read high

SMILES	inhibition
N=C1C(c2nc3ccccc3s2)=C(O)CN1NC(=O)c1ccc([N+](=O)[O-])cc1	46.9% (inactive)
COc1cc2[nH]c(O)c(C=O)c2cc1OC	3.93% (inactive)
NC(CSC1(c2ccccc2)c2ccccc2-c2ccccc21)C(=O)O (stereo unspecified)	-0.913% (inactive)
CCc1cc2c(N3CCN(c4nnc(CC)s4)CC3)ncnc2s1	25.4% (inactive)
CN1C(=O)/C(=C\c2ccc(-c3ccccc3)o2)SC1=S	-4.31% (inactive)
CC1CCN(C2=NC(=O)/C(=C/c3ccc(O)cc3)S2)CC1	22.4% (inactive)
CC(C)(C)OC(=O)N(Cc1ccccc1)Cc1ccc(OCc2cccc(NC(=O)c3ccccc3)c2)cc1	-3.26% (inactive)
CCc1n[nH]c(=S)n1/N=C/c1c[nH]c2ccc(Br)cc12	50.2% (active)
CCOC(=O)[C@H]1[C@H]2COc3ccc(Br)cc3[C@@H]2N2C(=O)CN(C)C(=O)[C@@]12C	-7.39% (inactive)
CCC1([N+](=O)[O-])COC(c2ccc(C(C)C)cc2)OC1 (stereo unspecified)	-3.06% (inactive)
COc1ccc(C(=O)N(C)Cc2ccc(OC)c(OC)c2OC)cc1S(=O)(=O)N1CCOCC1	-3.97% (inactive)
O=C1OCC2=C1C(c1ccc(Cl)cc1)c1cc3c(cc1O2)OCO3 (stereo unspecified)	-1.45% (inactive)
CC(=O)OCC1(O)CC23CCC4c5ccoc5CCC4(C)C2CCC1C3 (stereo unspecified)	7.82% (inactive)
CN(C)C(=S)N=c1ssc(=S)n1Cc1ccco1	0.385% (inactive)
CCN1CCC(O)(/C=C/c2ccc(C)cc2)C(C(=O)/C=C/c2ccc(C)cc2)C1 (stereo unspecified)	-5.12% (inactive)
COc1c(O)cc2oc(-c3ccc(O)c(O)c3)cc(=O)c2c1O	50.5% (active)
CSc1ncnc2c1ncn2CC(=O)C1CCC2C3CCC4=CC(=O)CCC4(C)C3CCC12C (stereo unspecified)	5.41% (inactive)
CC(C)OC(=O)c1ccc(NCc2cc(O)ccc2O)cc1Cl	0.287% (inactive)
O=C(Nc1ccc(S(=O)(=O)N2CCOCC2)cc1)C1CCN(S(=O)(=O)c2ccc(Cl)cc2)CC1	7.12% (inactive)
CCOCCCNC(=O)C(NC(=O)c1ccc(=O)[nH]c1)c1ccc(C)cc1 (stereo unspecified)	4% (inactive)
N#Cc1cccc(CN2CCC(=O)N([C@H](CO)c3ccccc3)CC2)c1	50.1% (active)
CCC1(C)COC(c2ccc(OC)c(OC)c2)OC1 (stereo unspecified)	2.1% (inactive)

SMILES	inhibition
Cc1cccc(-c2nc(Nc3ccc(O)cc3)c3ccccc3n2)c1	62% (active)
CSc1ccc(S(=O)(=O)N2CCC(C(=O)NCCc3ccccc3)CC2)cc1	-0.684% (inactive)
CCOc1ccc(S(=O)(=O)N2CCN(C(=O)c3oc4ccccc4c3C)CC2)cc1	3.49% (inactive)
COc1ccc(-c2cc(=O)c3c(O)cc(O[C@@H]4O[C@H](CO[C@@H]5O[C@@H](C)[C@H](O)[C@@H](O)[C@H]5O)[C@@H](O)[C@H](O)[C@H]4O)cc3o2)cc1O	-6.42% (inactive)
O=C(O)c1cc(Cl)c(Cl)cc1C(=O)Nc1cccc2ncccc12	31.9% (inactive)
COc1ccc2oc(C)c(NC(C)=O)c2c1	1.53% (inactive)
O=C(C1CCN(S(=O)(=O)c2ccc(Br)s2)CC1)N1CCN(c2ccccc2)CC1	2.78% (inactive)
CCn1c(NC(=O)c2ccccc2)c(-c2cccs2)c(=O)c2ccccc21	65.9% (active)
COc1ccc(NC(=O)CCN2C(=O)/C(=C/c3ccc4c(c3)OCO4)SC2=S)cc1	-2.32% (inactive)
Cc1nc(Nc2ccccc2C)c2cnn(C)c2n1	-5.25% (inactive)
O=c1nc(NO)ccn1C1CCCO1 (stereo unspecified)	-3% (inactive)
O=S1(=O)CSCS(=O)(=O)C1	-4.37% (inactive)
COCCN(C(=O)C(C)N1C(=O)c2ccccc2C1=O)c1c(N)n(CC(C)C)c(=O)[nH]c1=O (stereo unspecified)	-2.22% (inactive)
CCOCCCNC(=O)C(NC(=O)c1ccccc1O)c1ccccc1 (stereo unspecified)	2.95% (inactive)
COc1ccc(CCC(=O)Nc2ccc(Cl)c(S(=O)(=O)N3CCOCC3)c2)cc1OC	-1.66% (inactive)
COc1ccc(C(CNC(=O)c2cccc(S(=O)(=O)Nc3ccc(Br)cc3)c2)N(C)C)cc1 (stereo unspecified)	-0.345% (inactive)
CC(=O)Oc1ccc2c(c1)C(=O)c1ccccc1C2=O	53.6% (active)
O=C1C=C(NS(=O)(=O)c2ccccc2)C(=O)c2ccccc21	0.22% (inactive)
O=C(Nc1cccc(-c2nc3ccccc3[nH]2)c1)c1ccc(C(=O)Nc2cccc(-c3nc4ccccc4[nH]3)c2)cc1	4.53% (inactive)
COc1cc(O)c2c(=O)c3c(O)c(O)ccc3oc2c1OC	50.1% (active)
CCCN(C(=O)COC(=O)CNS(=O)(=O)c1ccc(NC(C)=O)cc1)C1CCS(=O)(=O)C1 (stereo unspecified)	7.58% (inactive)
NS(=O)(=O)c1ccc(-c2ccc(/C=C3\SC(=O)NC3=O)o2)cc1	87.9% (active)

SMILES	inhibition
COc1ccc(S(=O)(=O)N(C)C[C@@H]2Oc3ccc(NS(=O)(=O)c4cn(C)cn4)cc3C(=O)N([C@@H](C)CO)C[C@@H]2C)cc1	0.973% (inactive)
COc1ccccc1C(=O)Nn1c(-c2cccs2)nc2ccccc2c1=O	32.3% (inactive)
CC(=O)OC1CCC2C3CCC4=C(CC(F)C(=O)C4)C3CCC12C (stereo unspecified)	-2.02% (inactive)
O=C1CCN(Cc2ccccc2)CCN1[C@H](CSc1ccccc1)c1ccccc1	7.38% (inactive)
O=C1C2C3C=CC(C3)C2C(=O)N1c1ncc([N+](=O)[O-])s1 (stereo unspecified)	-1.64% (inactive)
COC1=CC(=O)OC(C)(c2ccccc2)C1 (stereo unspecified)	1.06% (inactive)
COc1ccccc1N(CC(=O)Nc1c(C)n(C)n(-c2ccccc2)c1=O)S(=O)(=O)c1ccccc1	8.43% (inactive)
N#CC1=C(N)Oc2cc(N)ccc2C1c1ccccc1 (stereo unspecified)	0.0153% (inactive)
COc1ccc2oc(C(=O)NCc3ccco3)c(C)c2c1	19.2% (inactive)
CC(C)C(=O)Nc1cccc(C(=O)Nc2ccc3c(c2)OCO3)c1	-2.73% (inactive)
CC(=O)Nc1cccc(-c2nc3ccccc3s2)c1C	-0.865% (inactive)
Cc1nc(N)nc(SCc2ccc([N+](=O)[O-])cc2)c1N	-3.28% (inactive)
Cc1cc(OCCCC(=O)Nc2cc(S(=O)(=O)N3CCOCC3)ccc2N2CCOCC2)ccc1Cl	1.11% (inactive)
O=C1NCC(Nc2ccccc2)C(=O)N1 (stereo unspecified)	-0.332% (inactive)
O=C(NCCc1ccccc1)C1CCN(S(=O)(=O)c2ccc(Br)s2)CC1	60.5% (active)
CCN(CC)S(=O)(=O)c1cccc(NC(=O)c2ccc(S(=O)(=O)N3CCCC3)cc2)c1	1.24% (inactive)
NC(=O)C1CCN(C(=O)c2cc(S(=O)(=O)N3CCN(c4ccccc4)CC3)ccc2Cl)CC1	8.45% (inactive)
COc1ccc(C2NCCCC2c2ccccc2)cc1 (stereo unspecified)	-2.56% (inactive)
Oc1ccc(-c2nc3ccccc3nc2-c2ccc(O)cc2O)c(O)c1	76.3% (active)
O=C(NN=CC=Cc1ccccc1)C(O)C(O)C(=O)NN=CC=Cc1ccccc1 (stereo unspecified)	1.04% (inactive)
Cc1cc(/C=N/Nc2ccc([N+](=O)[O-])cn2)c(C)n1-c1cccc(C(=O)O)c1	50.2% (active)
Cc1ccc(/C=C(\C#N)C(=O)Nc2cccc3ncccc23)o1	84.4% (active)

SMILES	inhibition
Cc1noc(C)c1-c1ccc2ncnc(NC(C)c3ccco3)c2c1 (stereo unspecified)	58% (active)
O=C(NCc1ccco1)c1sc2cccc(F)c2c1Cl	1.99% (inactive)
COc1cc(C2c3cc4c(cc3C(O)C3COC(=O)C23)OCO4)cc(OC)c1OC (stereo unspecified)	0.167% (inactive)
C[C@H]1CN([C@@H](C)CO)C(=O)Cc2cc(NC(=O)Cc3ccccc3)ccc2O[C@H]1CN(C)S(=O)(=O)c1cccs1	-0.989% (inactive)
Cn1c(=O)[nH]c(=O)c2c1nc(N1CCN(C(c3ccccc3)c3ccccc3)CC1)n2CCO	1.27% (inactive)
Cc1nc2ccccc2nc1N/N=C/c1ccc(O)cc1O	9.74% (inactive)
CC(C)Cn1cnc2c(SCc3ccc(Cl)cc3)nc(N)nc21	7.52% (inactive)
O=C1N=C(N2CCCC2)S/C1=C\c1cccc(Br)c1	-2.99% (inactive)
O=C1N=C(N2CCc3ccccc3C2)S/C1=C\c1ccc(O)cc1	70.6% (active)
CC(=NNC(=S)N1CCCCCC1)c1ccccn1	0.973% (inactive)
CN1c2ccc(C=O)c3c(C=O)ccc(c23)N(C)C1(C)C	91.2% (active)
CCCN(CC(=O)Nc1ccccc1C)C(=O)c1ccc(OCC(=O)N2CCOCC2)c(OCC)c1	-7.61% (inactive)
Oc1[nH]c2ccccc2c1N=Nc1c(F)c(F)c(F)c(F)c1F	4.41% (inactive)
Cc1ccc(-n2c(C)cc(/C=N/Nc3ccc([N+](=O)[O-])cn3)c2C)c(C)c1	-4.85% (inactive)
Cc1nn(-c2ncccn2)c2c1C(=O)CC(C)(C)C2Br (stereo unspecified)	6.11% (inactive)
O=C(c1cccc(S(=O)(=O)N2CCCCCC2)c1)N1CCN(Cc2ccccc2)CC1	-0.662% (inactive)
Cc1cc(C(=O)N/N=C/c2ccc(O)c([N+](=O)[O-])c2)c(C)n1-c1ccc(F)cc1	-6.46% (inactive)
CN(O)C(=S)c1ccccc1	-0.499% (inactive)
O=C1NCC(c2ccccc2)(c2ccccc2)C(=O)N1	-4.54% (inactive)
CCc1ccc(/C=C2\SC(N3CCOCC3)=NC2=O)cc1	2.74% (inactive)
